These results are taken from PubChem BioAssay (NCATS).

Results filed as inconclusive are left out. Calls of active or inactive are those of the source. The call rests on the fitted dose curve; in most records, active means well fitted inhibition curve with a large enough effect; inconclusive means small, poorly fitted or top-dose-only effect; inactive means flat fitted curve, though single readings scatter.

Test in all cases: qHTS profiling for inhibitors of Plasmodium falciparum proliferation (AID 504749); further: nearly all actives have a fitted effect of over 60% in size
Settings in all cases: P. falciparum in erythrocytes, SYBR Green DNA, 72 h; series mostly up to 28.7 µM

One assay relates to CP237. The method, boiled down:
(§1)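 SYBR Green fluorescence (ex 485 nm, em 535 nm) reports parasite DNA after 72 h compound exposure of infected red cells at 0.3% parasitemia, 2.5% hematocrit; signal normalized to 0.29 uM artemisinin and vehicle wells.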

In another assay the test system is CP238. The method, boiled down: as §1
Another assay deals with CP247. The method, boiled down: as §1
Another assay concerns CP250. The procedure, abridged:
as §1

A further assay concerns CP252. The method, boiled down:
as §1

The test system of a further assay is CP256. The procedure, abridged:
as §1

Another assay relates to CP260. The procedure, abridged:
as §1

Another assay relates to CP262. The procedure, abridged: as §1
Another assay has as its system CP265. The method, boiled down:
as §1

For another assay, the system named is CP266. The method, boiled down: as §1
Potency means the concentration at half of the fitted maximal effect.

Regarding `O=C1NS(=O)(=O)c2ccccc21`, the Potency entry in the assay with CP237, with CP238, in the assay on CP247, in the assay with CP250, in the assay on CP252 and in the assay on CP256 was “inactive” throughout. For the same compound, the Potency result with CP260, with CP262, in the assay on CP265 and in the assay with CP266 was “inactive” throughout.

Regarding `NC(=O)NNc1ccccc1`, the Potency result in the assay on CP237, in the assay on CP238, in the assay on CP247, in the assay on CP250, in the assay on CP252 and in the assay with CP256 was “inactive” in each case. For the same compound, the Potency entry in the assay with CP260, in the assay with CP262, in the assay with CP265 and in the assay on CP266 was “inactive” throughout.

As to `NCC(=O)CCC(=O)O`, the Potency entry in the assay on CP237, with CP238, in the assay on CP247, with CP250, with CP252 and in the assay with CP256 was “inactive” throughout. Also, the Potency entry with CP260, in the assay on CP262, with CP265 and in the assay with CP266 was “inactive” each time.

`O=c1cc[nH]c(=O)[nH]1`: the Potency result in the assay on CP237, with CP238, in the assay with CP247, in the assay with CP250, in the assay with CP252 and in the assay with CP256 was “inactive” in each case. For the same compound, the Potency entry with CP260, in the assay on CP262, in the assay with CP265 and in the assay with CP266 was “inactive” throughout.

For the compound `CCCCC(CC)COC(=O)c1ccccc1O` (stereo unspecified), the Potency result in the assay with CP237, in the assay with CP238, with CP247, in the assay on CP250, in the assay on CP252 and in the assay with CP256 was “inactive” in each case. Moreover, the Potency result in the assay on CP260, in the assay with CP262, in the assay on CP265 and in the assay with CP266 was “inactive” in each case.

Turning to `[O-][n+]1cccc(CO)c1`, the Potency result in the assay on CP237, with CP238, in the assay on CP247, in the assay on CP250, in the assay with CP252 and in the assay on CP256 was “inactive” throughout. Besides, the Potency entry in the assay on CP260, in the assay on CP262, with CP265 and with CP266 was “inactive” each time.

With `CC(C)(C)C(=O)NCCCC(=O)O`, the Potency result with CP237, in the assay on CP238, with CP247, with CP250, in the assay on CP252 and with CP256 was “inactive” in each case. The Potency result in the assay with CP262, in the assay on CP265 and with CP266 was “inactive” each time.

Consider `CC[C@@]1(c2ccccc2)NC(=O)N(C)C1=O`, for which the Potency result with CP237, in the assay on CP238, with CP247, in the assay with CP250, in the assay on CP252 and in the assay with CP256 was “inactive” in each case. Besides, the Potency entry in the assay on CP260, with CP265 and in the assay with CP266 was “inactive” in each case.

As for `O=S(=O)(O)c1cc(I)c(O)c2ncccc12`, the Potency result in the assay on CP237, in the assay on CP238, in the assay on CP247, with CP250, in the assay with CP252 and with CP256 was “inactive” each time. Also, the Potency entry with CP262, with CP265 and in the assay with CP266 was “inactive” in each case.

For the compound `CCC(=O)c1ccc(O)cc1`, the Potency result in the assay with CP237, in the assay with CP238, with CP247, with CP250, in the assay on CP252 and in the assay on CP256 was “inactive” in each case. The Potency entry in the assay with CP260, with CP262, with CP265 and with CP266 was “inactive” each time.

For the compound `CCCCOc1cc(C(=O)OCCN(CC)CC)ccc1N`, the Potency entry with CP237, in the assay with CP238, with CP247, with CP250, with CP252 and in the assay with CP256 was “inactive” each time. For the same compound, the Potency result in the assay with CP260, with CP262, in the assay on CP265 and in the assay on CP266 was “inactive” each time.

For the compound `COc1cc(C)c(Cc2cnc(N)nc2N)cc1OC`, the Potency result with CP237, in the assay on CP238, in the assay with CP247, in the assay on CP250, in the assay on CP252 and with CP256 was “inactive” throughout. Also, the Potency entry in the assay with CP260, in the assay with CP262, in the assay on CP265 and with CP266 was “inactive” each time.

Regarding `Nc1ccc(S(=O)(=O)NC(=O)c2ccccc2)cc1`, the Potency entry with CP237, in the assay with CP238, in the assay on CP247, in the assay on CP250, in the assay on CP252 and with CP256 was “inactive” throughout. In addition, the Potency entry with CP260, in the assay on CP262, with CP265 and in the assay with CP266 was “inactive” each time.

With `NS(=O)(=O)c1cc2c(cc1Cl)NC(CSCc1ccccc1)=NS2(=O)=O`, the Potency entry in the assay on CP237, with CP238, with CP247, with CP250, in the assay on CP252 and in the assay on CP256 was “inactive” each time. The Potency entry with CP260, with CP262, in the assay with CP265 and in the assay on CP266 was “inactive” each time.

Consider `CCCCCCCCCCCCCCCC(=O)NCCO`, for which the Potency entry with CP237, in the assay on CP238, in the assay on CP247, in the assay with CP250, in the assay on CP252 and with CP256 was “inactive” in each case. Besides, the Potency result in the assay on CP260, in the assay with CP262, in the assay on CP265 and in the assay on CP266 was “inactive” in each case.

As to `CC1(C)OC(=O)NC1=O`, the Potency entry with CP237, in the assay with CP238, with CP247, with CP250, in the assay on CP252 and with CP256 was “inactive” in each case. The Potency result with CP262, in the assay with CP265 and in the assay with CP266 was “inactive” in each case.

As for `CC1(C)[C@@H]2CC[C@@]1(C)C(=O)C2`, the Potency result in the assay on CP237, in the assay on CP238, in the assay with CP247, in the assay on CP250, in the assay with CP252 and in the assay with CP256 was “inactive” each time. In addition, the Potency entry in the assay with CP260, in the assay with CP262, in the assay with CP265 and in the assay on CP266 was “inactive” each time.

`O=C(Oc1ccccc1C(=O)O)c1ccccc1O`: the Potency result with CP237, with CP238, in the assay with CP247, in the assay on CP250, in the assay on CP252 and in the assay with CP256 was “inactive” in each case. The Potency result with CP260, with CP262, in the assay on CP265 and in the assay on CP266 was “inactive” throughout.

As to `CCCOC(=O)c1ccccc1`, the Potency entry in the assay on CP237, in the assay on CP238, in the assay with CP247, with CP250, in the assay with CP252 and in the assay with CP256 was “inactive” throughout. Also, the Potency result in the assay on CP260, in the assay on CP265 and in the assay with CP266 was “inactive” in each case.

In the case of `Cc1cc(C(C#N)c2ccc(Cl)cc2)c(Cl)cc1NC(=O)c1cc(I)cc(I)c1O` (stereo unspecified), the Potency entry in the assay with CP237, in the assay with CP238, with CP247, in the assay on CP250, in the assay with CP252 and with CP256 was “inactive” throughout. Also, the Potency entry with CP260, in the assay on CP262, in the assay on CP265 and in the assay with CP266 was “inactive” throughout.

For `CCCCN(CCCC)CC(O)c1cc(Cl)cc2c1-c1ccc(Cl)cc1/C2=C/c1ccc(Cl)cc1` (stereo unspecified), the Potency with CP237 is 11.2 nM (active); with CP238, 28.2 nM (active); with CP247, 39.8 nM (active); in the assay on CP250, 28.2 nM (active); with CP252, 35.5 nM (active); in the assay with CP256, 79.4 nM (active). The Potency is 31.6 nM (active) in the assay with CP260, 33.8 nM (active) with CP262, 112 nM (active) in the assay with CP265 and 135 nM (active) with CP266.

In the case of `Cc1ncc(COP(=O)(O)O)c(C=O)c1O`, the Potency entry in the assay on CP237, in the assay with CP238, with CP247, with CP250, in the assay on CP252 and with CP256 was “inactive” in each case. Further, the Potency entry in the assay on CP260, in the assay on CP262, in the assay on CP265 and in the assay with CP266 was “inactive” each time.

Take `CCCCCCCCCCCCCCCCCCOCC(O)CO` (stereo unspecified): the Potency result with CP237, in the assay on CP238, with CP247, with CP250, with CP252 and with CP256 was “inactive” each time. Besides, the Potency entry with CP260, in the assay with CP262, in the assay with CP265 and in the assay on CP266 was “inactive” throughout.

Consider `CCCc1c(OCCCCc2nn[nH]n2)ccc(C(C)=O)c1O`, for which the Potency result with CP237, in the assay with CP238, in the assay on CP250, in the assay on CP252, in the assay on CP256 and in the assay on CP262 was “inactive” in each case. For the same compound, the Potency result with CP265 and in the assay on CP266 was “inactive” each time.

As to `CNCCC(Oc1ccc(C(F)(F)F)cc1)c1ccccc1` (stereo unspecified), the Potency entry with CP237, in the assay with CP262 and in the assay on CP266 was “inactive” each time.
